According to PubChem BioAssay AID720650 (Broad Institute, 2013):
Active and inactive are the calls of the source. How the calls were made is not given here.

Experiment: C difficile toxins, biochemical counterscreen, UDPG substrate absence, confirmatory dose response (AID 720650)
Settings: series mostly up to 19.5 µM

SMILES | AC50
CCCCNC(=O)C1CCN(S(=O)(=O)c2c(C)noc2/C=C\c2ccc(OC)cc2)CC1 | inactive
CCC(CO)[n+]1c(C)cc(/C=C2\Sc3ccccc3N2Cc2ccccc2)cc1C (stereo not given) | 3.4 µM (active)
O=C(CNS(=O)(=O)c1ccccc1)N/N=C/c1ccc(O)cc1 | 14.9 µM (active)
COc1nc(C)cc(C)c1S(=O)(=O)c1ccc(Cl)cc1 | inactive
CC(OC(=O)C1=COCCO1)C(=O)c1ccc(Br)cc1 (stereo not given) | inactive
